# TDP-43 yeast inh = inhibitors of TDP-43 toxicity in yeast | TDP-43 expressing yeast growth rescue, BacTiter-Glo, 24 h | Potency, µM (series often up to 46.1 µM), inactives show at the highest dose growth rescue (activation), hits mostly activators | 410,000 tested, 1.8% active; further: % of control where 0% means no effect; nearly all actives have a fitted effect of over 50% in size
#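 Cell-based yeast growth screen: TDP-43 expression induced in galactose, inoculum OD600=0.02 after raffinose pregrowth to mid-log. Read-out BacTiter-Glo luminescence at 24 hr, 30 deg C; inhibition of toxicity seen as signal increase.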
# aSyn rescue = rescues yeast growth from alpha-synuclein toxicity; Yeast expressing alpha-synuclein, growth rescue, BacTiter-Glo, 24 h; Potency, µM (titrated, usually from 46.1 µM), inactives show top-dose growth rescue (activation), usual class: activators; 370,000 tested, 0.14% active; AID 652106; further: % of control where 0% means no effect; nearly all actives have a fitted effect of over 65% in size
#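 Readout is rescue of growth in alpha-synuclein-expressing yeast, so inhibitors of toxicity appear as activators. Growth after 24 hr at 30 deg C in galactose medium is quantified by luminescence.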
# Abeta yeast res = restores growth of yeast expressing A-beta42 peptide. yeast expressing A-beta42, growth rescue, OD600, 48 h; response scale: 0% DMSO, 100% iron-clioquinol control. Potency, µM (doses to about 46.1 µM), hits mostly activators. 410,000 tested, 0.063% active. AID 1347071; further: nearly all actives have a fitted effect of over 55% in size
#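 Yeast growth medium received pinned compounds, then yeast cells expressing toxic A-beta were added; plates incubated at 30 C for 48 hr. Growth read as absorbance at 600 nm, normalized to DMSO and equimolar FeCl3 plus clioquinol controls.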
# FUS yeast rescue = rescues growth of FUS-expressing yeast. S. cerevisiae FUS-expressing, growth rescue, OD600, 24 h. Potency, µM (titrated, usually from 76.6 µM), most hits filed as activators. 390,000 tested, 0.24% active;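 further: plate controls were DMSO vehicle for no effect and reference control for full effect; nearly all actives have a fitted effect of over 55% in size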
#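 Quantitative HTS measuring growth restoration of FUS-toxic yeast. Galactose-induced cells (OD 0.005) were exposed 24hr at 30C to compounds at several concentrations, then absorbance at 600 nm was recorded.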
# Numbers without * were called inactive; i = inactive; ? = inconclusive; . = no result shown; ! = not active in a repeat; [ ] = another dose, or the depositor's remark. Compounds with a hit are over-represented: about 2.1% of the library has one in this group of screens. The call rests on the fitted dose curve; in most records, active means well fitted curve in the direction sought with a large enough effect; inconclusive means small, poorly fitted or top-dose-only effect, or another doubt; inactive means no such curve, though single readings can be large; an effect the other way counts as inactive or inconclusive. Potency means the concentration at half of the fitted maximal effect.
SMILES,TDP-43 yeast inh,aSyn rescue,Abeta yeast res,FUS yeast rescue
COc1ccc(-c2[nH]ncc2C(=O)NCc2ccc(F)cc2)cc1,21%,.,i,i
Cc1ccc(NC(=O)Nc2cccs2)c(Cl)c1,13µM*,-19%,i,i
O=C(Nc1ccc(Br)cc1)C1CCCC1,11µM*,1%,i,i
CC(=O)c1ccc(NC(=O)c2nc(-c3ccccc3)n(-c3ccccc3)n2)cc1,18µM*,.,i,i
Nn1c(SCC(=O)Nc2ccccc2-c2ccccc2)nnc1-c1cc(-c2ccc(F)cc2)n[nH]1,.,.,.,i
CC(C)C[C@H](NC(=O)c1nc[nH]c1C(=O)NC1CCN(C(=O)OC(C)(C)C)CC1)C(=O)OCc1ccccc1,8%,0%,i,?
CC(=O)c1c(C)oc2ccc(N(C(=O)c3ccncc3)S(=O)(=O)c3ccc(F)cc3C)cc12,20µM*,.,i,?
COC(=O)c1cccc2c1-c1ccccc1/C2=N/O,13µM*,-20%,i,i
Cn1c(N)c(C(C[N+](=O)[O-])c2ccccc2Cl)c(=O)n(C)c1=O (stereo not given),14µM*,-25%,i,i
O=C1CC(c2ccc(F)cc2)CC2=C1C=Nc1ccccc1N2 (stereo not given),22µM*,-3%,i,i
CN(C)c1ccc(CNC(=O)c2cc3ccccn3n2)cc1,-1%,.,i,i
O=C(c1ccc2c(c1)N(Cc1ccccc1)C(=O)c1ccccc1S2=O)N1CCC(Cc2ccccc2)CC1 (stereo not given),-2%,.,i,?
CN(C(=O)c1ccc2c(c1)N(Cc1ccccc1F)C(=O)c1ccccc1S2)C1CCCCC1,11%,.,i,?
O=[N+]([O-])c1ccc(-c2ccc(/C=N/O)o2)cc1,?,7%,i,i
COc1ccc(-c2csc(C(O)c3ccc(F)cc3)n2)cn1 (stereo not given),35µM*,2%,i,i
CC(=O)c1ccccc1OCCn1nnc(-c2ccc(C)cc2)n1,25µM*,12%,i,i
O=c1c(Cl)c(Nc2cccc(Cl)c2)cnn1-c1nc2ccccc2s1,9%,4%,i,i
COc1ccc2c(c1)CC[C@@H]1[C@@H]2CC[C@]2(C)[C@@H](C(=O)O)C[C@@H]12,20µM*,-17%,i,i
CC1(C)CN(c2ccc(Br)cc2)C(=O)[C@H]1CC(=O)Nc1ccccc1,18µM*,12%,i,i
Cc1c(C)n(CCC#N)c2ccc(Cl)cc12,13µM*,20%,i,.
Fc1ccc([C@@H]2Nc3ccccc3[C@@H]3C=CC[C@@H]32)cc1,11%[9.22 µM],.,13µM*,i
Cc1c(NC(=O)/C(C#N)=C/c2ccc(-c3cc(Cl)ccc3Cl)o2)c(=O)n(-c2ccccc2)n1C,-9%,-5%,i,.
CCc1ccccc1Nc1nc2ccccc2c2nncn12,18µM*,.,i,i
COc1ccc(CNCc2c(C(=O)O)n(Cc3ccc(F)cc3)c3cc(C)ccc23)cc1OC,8%,.,i,i
COc1ccc(C(O)c2nc(-c3cccc(C(F)(F)F)c3)cs2)cc1 (stereo not given),22µM*,12%,i,?
SMILES,TDP-43 yeast inh,aSyn rescue,Abeta yeast res,FUS yeast rescue
CC1CCC2(CCC(=O)N2CCCOC(=O)Nc2cccc(C(F)(F)F)c2)CC1 (stereo not given),.,.,.,i
O=C(c1ccco1)N1N=C(c2cccs2)CC1c1ccccc1O (stereo not given),12%,19%,i,.
O=C(c1ccccc1)C1CCN(C(=O)c2c(F)cccc2F)CC1,11µM*,8%,i,i
Nc1nn(-c2ccccc2)c(N)c1N=Nc1ccccc1,?,-13%,i,.
Fc1ccccc1-n1cc(-c2ccccc2)[nH]c1=S,13µM*,3%,?,i
CCOC(=O)c1c(NC(=O)COC(=O)c2cccc([N+](=O)[O-])c2)sc(C(=O)N(C)C)c1C,14%,2%,13µM*,i
COc1ccc(OC)c(NC(=O)COC(=O)c2nc(Cl)ccc2Cl)c1,12%,4%,i,i
Cc1ccc(-n2ncc(C(=O)Nc3ccc4c(c3)OCO4)c2C2CCN(C(=O)OC(C)(C)C)CC2)cc1,2%,.,i,28µM*
CCOc1cc(Cl)c(S(=O)(=O)n2cc(C)nc2CC)cc1Cl,?,.,i,i
CCOc1ccc(C(C)NC(=S)NCc2ccc(Cl)cc2)cc1 (stereo not given),5%,3%,?,i
COc1cccc(N2CCN(C(=O)C3CCN(S(=O)(=O)c4cn(C)cn4)CC3)CC2)c1,1%,.,i,i
O=[N+]([O-])c1ccc(CNc2ccc(F)cc2)s1,13µM*,3%,?,i
CC(C)(C)OC(=O)N1CCC(N[C@@H](Cc2c[nH]c3ccccc23)C(=O)NCCc2c[nH]c3ccccc23)(C(=O)NC2CCCCC2)CC1,.,.,.,20µM*
O=C(NCC(c1ccco1)S(=O)(=O)c1ccc(Cl)cc1)c1ccccc1F (stereo not given),20%[9.22 µM],.,i,i
Cc1cc(C)n(-c2ccc(C(=O)N3CCc4ccccc43)cc2)n1,11µM*,-3%,i,i
Cc1ccc(Nc2ccc(C(=O)O)cc2[N+](=O)[O-])cc1,2.8µM*,1%,i,i
CCOc1ccc(CCNC(=O)Cn2ncn3c(cc4sc(C)cc43)c2=O)cc1OCC,20%,.,i,i
COc1ccc2c(Sc3ccc(C)cc3)c(C(=O)NCc3ccc(F)cc3)[nH]c2c1,3%,.,i,i
CCc1ccc(N2CC(c3nc4ccccc4n3Cc3ccccc3C)CC2=O)cc1 (stereo not given),28µM*,.,i,?
CCOC(=O)C1=C(CN2CCC(C(=O)OCC)CC2)NC(=O)NC1c1ccc(Cl)cc1 (stereo not given),-9%,.,i,i
CC(C)COc1ccc(-c2nn(-c3ccccc3)cc2CO)cc1,28µM*,4%,i,i
CCN(CCC(=O)O)c1ccc(/C=C/c2ccnc3ccccc23)cc1,.,-29%,.,.
CCN(CCO)c1ncnc2c1sc1nc(CC(C)C)c3c(c12)CC(C)(C)OC3,18µM*,2%,i,?
CC(C)[C@@H]1CC[C@@H](C)c2c(-c3ccccc3)n[nH]c21,11µM*,?,i,i
COc1ccc(C2CC(c3ccc(Cl)cc3)=NN2C(C)=O)cc1 (stereo not given),13µM*,?,i,i
COC1=C2C[C@H](C)C[C@H](OC)[C@@H](O)[C@@H](C)C=C(C)[C@H](OC(N)=O)[C@@H](OC)C=CC=C(C)C(=O)NC(=CC1=O)C2=O,.,26%,.,.
O=S(=O)(NC(=S)NC1CCCCC1)c1ccc(Br)cc1,20µM*,11%,i,i

# Screens deposited in PubChem BioAssay by National Center for Advancing Translational Sciences (NCATS).
